# Test results as given in PubChem BioAssay (Tox21).
# Values joined by “and” are separate entries in the source; they are usually repeats but may differ in a detail not shown here. Identical values can stand only once. Results filed as inconclusive are left out. Entries that show only a call come without a potency. Unmarked numbers belong to inactive results. Active and inactive are the calls of the source. Calls follow the shape of the full dose curve.
# Test: p53 small molecule agonists, cell-based qHTS assay with human liver microsomes (AID 1963577);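 as to activation: p53 response element beta-lactamase reporter cells with liver microsomes plus NADPH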
# In short: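 16 h, 37 C exposure of p53RE-bla cells to compounds with human liver microsomes and NADPH (0.5 mg/mL final each); detection via LiveBLAzer mixture, 2 h dark at room temperature.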
# Potency is read from the fitted curve at half-maximal effect.
SMILES,Potency,activation
ClCCOCOCCCl,inactive,–
O=C(O)CC[N+](=O)[O-],inactive,–
Cc1coc2c1CCC(C)C2 (stereo not given),inactive,–
C[C@]12CCC(=O)C(O)=C1CC[C@@H]1[C@@H]2CC[C@]2(C)C(=O)CC[C@@H]12,inactive,–
Cc1cccc(C)c1N,inactive,–
O=C(O)CCCc1ccc(N(CCCl)CCCl)cc1,inactive,–
O=c1oc2ccccc2c(O)c1C(CC(O)c1ccc(-c2ccc(Br)cc2)cc1)c1ccccc1 (stereo not given),inactive,–
O=NN1CCCCC1,inactive,–
COc1ccc(C=O)cc1OC,inactive,–
O=C(Cl)c1ccccc1,inactive,–
Cc1cccc(C#N)c1,inactive,–
CCNc1nc(Cl)nc(NC(C)C)n1,inactive,–
Cc1cc(Cl)ccc1OCC(=O)O,inactive,–
CCCCCCCCOC(=O)c1ccc(C(=O)OCCCCCCCC)c(C(=O)OCCCCCCCC)c1,inactive,–
O=C(Nc1ccc(Br)cc1)c1cc(Br)cc(Br)c1O,inactive,–
CCOP(=S)(OCC)SCSc1cc(Cl)ccc1Cl,inactive,–
CCCN(CCC)c1c([N+](=O)[O-])cc(C(C)C)cc1[N+](=O)[O-],inactive,–
CCCCCCOC(=O)c1ccccc1C(=O)OCCCCCC,inactive,–
OCCSCSCCO,inactive,–
C=CCN=C=S,inactive,–
OCc1ccco1,inactive,–
CN(CCCC(=O)c1cccnc1)N=O,inactive,–

SMILES,Potency,activation
Cc1cccc(N=Nc2ccc(N(C)C)cc2)c1,inactive,–
OC(c1ccc(Cl)cc1)(c1cncnc1)c1ccccc1Cl (stereo not given),inactive,–
Cc1nn(-c2cc(NS(C)(=O)=O)c(Cl)cc2Cl)c(=O)n1C(F)F,inactive,–
COC[C@H](C)N(C(=O)CCl)c1c(C)csc1C,inactive,–
CCOP(=S)(OCC)OP(=S)(OCC)OCC,18.2 µM (active),–
CN1C[C@H](C(=O)N[C@]2(C)O[C@@]3(O)[C@@H]4CCCN4C(=O)[C@H](Cc4ccccc4)N3C2=O)C=C2c3cccc4[nH]cc(c34)C[C@H]21,inactive,–
CC(C)[N+](C)(CCC(C(N)=O)(c1ccccc1)c1ccccc1)C(C)C,inactive,–
CCCBr,inactive,–
NC(=O)CF,inactive,–
CO[C@@H]1[C@H](OC(=O)NC(=O)CCl)CC[C@]2(CO2)[C@H]1[C@@]1(C)O[C@@H]1CC=C(C)C,–,-1.53% [at 13.5 µM]
C=CCCl,inactive,–
C[N+](C)(C)C,inactive,–
COC(=O)c1ccccc1CS(=O)(=O)NC(=O)Nc1nc(OC)cc(OC)n1,inactive,–
C1=Cc2cccc3cccc1c23,inactive,–
CCOP(=O)(OCC)Oc1ccc([N+](=O)[O-])cc1,654 nM (active) and 513 nM (active),–
CC(=O)C(Cl)Cl,inactive,–
O=C1C(Cl)=C(Cl)C(=O)C(Cl)=C1Cl,inactive,–
CNC(=O)Oc1cccc2c1OC(C)(C)O2,inactive,–
CCN(CC)C(=O)/C(Cl)=C(\C)OP(=O)(OC)OC,1.86 µM (active) and 9.13 µM (active),–
C1CS1,inactive,–
CNC,inactive,–
O=C1C=CC(=O)C=C1,inactive,–

SMILES,Potency,activation
N#Cc1ccccn1,inactive,–
COC(C)(C)CCCC(C)C/C=C/C(C)=C/C(=O)OC(C)C (stereo not given),inactive,–
CCOP(=S)(OCC)Oc1cc(C)nc(C(C)C)n1,inactive,–
Cl/C=C\C[N+]12CN3CN(CN(C3)C1)C2,inactive,–
O=P(Oc1ccccc1)(Oc1ccccc1)Oc1ccccc1,inactive,–
O=P(O)(Oc1ccccc1)Oc1ccccc1,inactive,–
NC(=S)c1c(Cl)cccc1Cl,inactive,–
CNC(=O)Oc1ccccc1OC(C)C,inactive,–
CCOP(=S)(OCC)Oc1nc(Cl)c(Cl)cc1Cl,inactive,–
CC(=O)[O][Hg][c]1ccccc1,inactive,–
Nc1ccc(-c2ccccc2)cc1,inactive,–
CCCCC(CC)CO[N+](=O)[O-] (stereo not given),inactive,–
CCCCCBr,inactive,–
COP(=S)(OC)SCn1nnc2ccccc2c1=O,12.6 µM (active),–
Nc1nc(=S)[nH][nH]1,inactive,–
Cc1ccc([N+](=O)[O-])cc1,inactive,–
ClCC(Cl)CCl,inactive,–
CCOP(=S)(OCC)O/N=C(\C#N)c1ccccc1,2.57 µM (active),–
CCCCSP(=O)(SCCCC)SCCCC,inactive,–
OC(Cc1ccccc1Cl)(Cn1cncn1)C1(Cl)CC1 (stereo not given),inactive,–
CCOC(=O)CC(SP(=S)(OC)OC)C(=O)OCC (stereo not given),inactive,–
